In article PMC5540273 (PLoS ONE, 2017):

Tests used:
Settings in all cases: concentration: 1 μM, replicates: in singlicate; n = 1
SNARK = test system: T1, SNARK
T1 construct: gene NUAK2

SNRK = test system: SNRK
SRC = test system: SRC
SRMS = test system: SRMS
SRPK1 = test system: SRPK1
SRPK2 = test system: SRPK2
SRPK3 = test system: SRPK3
STK16 = test system: STK16
STK33 = test system: STK33
STK35 = test system: STK35
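Further: KINOMEscan kinase panel screen.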

| SMILES | %Inh (SNARK) [%] | %Inh (SNRK) [%] | %Inh (SRC) [%] | %Inh (SRMS) [%] | %Inh (SRPK1) [%] | %Inh (SRPK2) [%] | %Inh (SRPK3) [%] | %Inh (STK16) [%] | %Inh (STK33) [%] | %Inh (STK35) [%] |
| --- | --- | --- | --- | --- | --- | --- | --- | --- | --- | --- |
| CSc1ccc(NC2=C(c3ccc(Cl)cc3)C(=O)NC2=O)cc1 [SB-317658] | 12 | 0 | 17 | 3 | 0 | 7 | 9 | 24 | 0 | 0 |
| Cl.O=C(Nc1ccc(Oc2ccc3[nH]c(NC(=O)c4ccco4)nc3c2)cc1)Nc1cc(C(F)(F)F)ccc1F [GW683134] | 0 | 0 | 23 | 0 | 51 | 0 | 100 | 0 | 76 | 6 |
| COC(=O)Nc1nc2cc(Oc3ccc(NC(=O)Nc4cccc(SC)c4)cc3)ccc2[nH]1.Cl [GW697999] | 7 | 0 | 61 | 0 | 38 | 17 | 0 | 3 | 0 | 0 |
| Cc1ccc(NC(=O)c2ccnc(N3CCCCC3)c2)cc1-c1ccc(C(=O)NCC2CC2)cc1 [GW775610] | 0 | 0 | 0 | 0 | 0 | 0 | 14 | 0 | 0 | 0 |
| Cn1cc(-c2cnc(N)c3c(-c4ccc5c(c4)CCN5C(=O)Cc4ccccc4)csc23)cn1 [GSK2593074] | 12 | 0 | 81 | 55 | 3 | 0 | 0 | 24 | 0 | 4 |
| Fc1cc(Cl)ccc1Nc1ccnc2cc(-c3ccc(CN4CCOCC4)o3)ccc12 [GW560109] | 0 | 7 | 99.2 | 15 | 35 | 0 | 10 | 0 | 6 | 92.1 |
| O=C(Nc1n[nH]c2cc(-c3cccs3)ccc12)C1CC1 [SB-731284] | 13 | 42 | 0 | 1 | 44 | 23 | 52 | 4 | 0 | 15 |
| CN(C)CCNS(=O)(=O)c1ccc(-c2ccnc3[nH]ccc23)cc1 [GSK977620] | 73 | 0 | 6 | 0 | 45 | 0 | 0 | 62 | 66 | 15 |
| CC(C)(C)c1ccc(C(=O)Nc2cn3cc(-n4ccnc4)ccc3n2)cc1 | 79 | 16 | 0 | 0 | 0 | 0 | 0 | 19 | 0 | 0 |
| CCn1c(-c2nonc2N)nc2c(-c3ccccc3)ncc(OCCCN)c21.O=C(O)C(F)(F)F.O=C(O)C(F)(F)F [GSK260205] | 0 | 57 | 0 | 0 | 22 | 0 | 0 | 0 | 0 | 0 |
| COC(=O)Nc1nc2ccc(Oc3ccc(CC(=O)Nc4cc(C(F)(F)F)ccc4F)cc3)cc2[nH]1 [GW680903] | 0 | 0 | 0 | 0 | 31 | 0 | 0 | 0 | 0 | 0 |
| O=C(Nc1c(F)cccc1F)c1cc(C(=O)c2ccccc2F)c[nH]1 [GSK1326180] | 0 | 0 | 0 | 0 | 18 | 1 | 0 | 0 | 16 | 0 |
| NCCC(NC(=O)c1cc(Br)c(-c2ccnc3[nH]ccc23)s1)c1ccccc1.O=C(O)C(F)(F)F.O=C(O)C(F)(F)F (stereo not drawn) [GSK1307810] | 90.2 | 0 | 0 | 0 | 81 | 36 | 83 | 63 | 90 | 20 |
| Cc1cc(-c2c(-c3ccc(F)cc3)ncn2CCCN2CCOCC2)nc(N)n1 [SB-222517] | 0 | 0 | 22 | 26 | 0 | 0 | 19 | 0 | 0 | 0 |
| CN1CCN(Cc2ccc(NC(=O)Nc3ccc(N(C)c4ccnc(Nc5ccc(CS(C)(=O)=O)cc5)n4)cc3)cc2)CC1.Cl [GW827654] | 59 | 10 | 3 | 0 | 92.3 | 31 | 82 | 80 | 0 | 18 |
| CN(c1ccc2c(c1)nc(NCc1ccccc1)n2C)c1ccnc(Nc2ccc(CS(C)(=O)=O)cc2)n1.Cl [GW811603] | 0 | 0 | 32 | 5 | 0 | 30 | 34 | 54 | 0 | 0 |
| Cc1ccc(O)cc1Nc1ccnc2ccc(C(C)(C)C)cc12 [GW856805] | 19 | 34 | 99.9 | 19 | 24 | 8 | 9 | 43 | 11 | 0 |
| Cc1cccc(Nc2nc(N[C@H]3CCCC[C@H]3N)ncc2C(N)=O)c1.Cl [GSK986310] | 39 | 11 | 65 | 0 | 44 | 0 | 0 | 24 | 55 | 28 |
| COc1ccc(C)c(Nc2ccnc(Nc3ccc(-c4cnc[nH]4)cc3)n2)c1.Cl [GW784041] | 0 | 0 | 86 | 0 | 32 | 0 | 30 | 15 | 0 | 12 |
| O=C1NC(=O)C(c2ccccc2Cl)=C1Nc1cccc(Cl)c1 [SB-342409] | 0 | 11 | 0 | 0 | 21 | 0 | 23 | 13 | 0 | 6 |
| CC(C)NCC(Cc1ccccc1)NC(=O)c1cc(Br)c(-c2ccnc3[nH]ccc23)s1.Cl.Cl (stereo not drawn) [GSK1383281] | 89 | 0 | 0 | 0 | 43 | 0 | 0 | 46 | 96.6 | 0 |
| Nc1ncc(-c2cn[nH]c2)c2scc(-c3ccc4c(c3)CCN4C(=O)Cc3ccccc3)c12 [GSK2593067] | 10 | 0 | 69 | 59 | 44 | 0 | 0 | 0 | 2 | 0 |
| CC(C)c1nc(-c2cccc(NS(=O)(=O)c3c(F)cccc3F)c2)c(-c2ccnc(Nc3ccc(N4CCOCC4)nc3)n2)s1.Cl [GSK1723980] | 0 | 0 | 100 | 99.7 | 48 | 0 | 0 | 30 | 62 | 30 |
| CC(=O)Nc1cn2nc(Oc3cccc(NC(=O)c4cccc(C(F)(F)F)c4)c3)ccc2n1 | 0 | 0 | 99.9 | 11 | 0 | 22 | 9 | 10 | 3 | 1 |
| O=C(Nc1n[nH]c2nc(-c3ccccc3O)ccc12)C1CC1 [SB-711880] | 0 | 0 | 0 | 0 | 0 | 0 | 23 | 15 | 0 | 57 |
| Cc1ccc(NC(=O)c2cccc(N3CCCCC3)c2)cc1-c1ccc(C(=O)NCC2CC2)cc1 [GSK1917008] | 0 | 0 | 0 | 0 | 32 | 0 | 23 | 7 | 0 | 89 |
| CNc1nccc(-c2ccc3c(N)n[nH]c3c2)n1 [GSK2206003] | 35 | 0 | 19 | 11 | 68 | 5 | 31 | 34 | 0 | 0 |
| COc1cc(Nc2nccc(N3CCC(NS(=O)(=O)c4ccc(NC(C)=O)cc4)CC3)n2)cc(OC)c1OC [GSK1379825] | 0 | 0 | 35 | 0 | 67 | 0 | 8 | 94.8 | 0 | 52 |
| c1ccc(Oc2ccc(Nc3ccnc4cc(-c5ccc(CN6CCCCC6)o5)ccc34)cc2)nc1 [GW567143] | 9 | 0 | 37 | 94.2 | 0 | 0 | 20 | 0 | 99.9 | 59 |
| Cn1cc(-c2ccc3c(c2)CCN3C(=O)Cc2cc(F)cc(C(F)(F)F)c2)c2c(N)ncnc21 [GSK2635225] | 10 | 0 | 29 | 0 | 18 | 0 | 2 | 20 | 0 | 0 |
